Legend:
Experiment in all cases: log2 ratio of Biotin-Ahx-Ub-VS probe labelling (fragment/DMSO); higher = less target engagement (more negative = stronger competition), active = hit call of the paper (q ≤ 0.05, log2 ratio ≤ -1)
Details in all cases: compound concentration: 200 uM; treatment time: 3 h
USP34 = USP34 (UniProt Q70CQ2)
Outline: (§1)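 HEK293T lysate in Tris/CHAPS/IGEPAL buffer with protease inhibitors (495 µg per sample) was given fragment at 200 µM or vehicle for 3 h, in triplicate. It then received Biotin-Ahx-Ub-VS at 0.5 µM final for 1 h. Labelled DUBs were NeutrAvidin-enriched, digested with LysC and trypsin, and run by diaPASEF LC-MS/MS. Values are average log2 fragment/vehicle ratios by unpaired t-test on global-median-normalised Spectronaut quantities of proteins with ≥2 unique peptides.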

USP36 = target: T1, USP36 (UniProt Q9P275)
T1 sequence (whole entry): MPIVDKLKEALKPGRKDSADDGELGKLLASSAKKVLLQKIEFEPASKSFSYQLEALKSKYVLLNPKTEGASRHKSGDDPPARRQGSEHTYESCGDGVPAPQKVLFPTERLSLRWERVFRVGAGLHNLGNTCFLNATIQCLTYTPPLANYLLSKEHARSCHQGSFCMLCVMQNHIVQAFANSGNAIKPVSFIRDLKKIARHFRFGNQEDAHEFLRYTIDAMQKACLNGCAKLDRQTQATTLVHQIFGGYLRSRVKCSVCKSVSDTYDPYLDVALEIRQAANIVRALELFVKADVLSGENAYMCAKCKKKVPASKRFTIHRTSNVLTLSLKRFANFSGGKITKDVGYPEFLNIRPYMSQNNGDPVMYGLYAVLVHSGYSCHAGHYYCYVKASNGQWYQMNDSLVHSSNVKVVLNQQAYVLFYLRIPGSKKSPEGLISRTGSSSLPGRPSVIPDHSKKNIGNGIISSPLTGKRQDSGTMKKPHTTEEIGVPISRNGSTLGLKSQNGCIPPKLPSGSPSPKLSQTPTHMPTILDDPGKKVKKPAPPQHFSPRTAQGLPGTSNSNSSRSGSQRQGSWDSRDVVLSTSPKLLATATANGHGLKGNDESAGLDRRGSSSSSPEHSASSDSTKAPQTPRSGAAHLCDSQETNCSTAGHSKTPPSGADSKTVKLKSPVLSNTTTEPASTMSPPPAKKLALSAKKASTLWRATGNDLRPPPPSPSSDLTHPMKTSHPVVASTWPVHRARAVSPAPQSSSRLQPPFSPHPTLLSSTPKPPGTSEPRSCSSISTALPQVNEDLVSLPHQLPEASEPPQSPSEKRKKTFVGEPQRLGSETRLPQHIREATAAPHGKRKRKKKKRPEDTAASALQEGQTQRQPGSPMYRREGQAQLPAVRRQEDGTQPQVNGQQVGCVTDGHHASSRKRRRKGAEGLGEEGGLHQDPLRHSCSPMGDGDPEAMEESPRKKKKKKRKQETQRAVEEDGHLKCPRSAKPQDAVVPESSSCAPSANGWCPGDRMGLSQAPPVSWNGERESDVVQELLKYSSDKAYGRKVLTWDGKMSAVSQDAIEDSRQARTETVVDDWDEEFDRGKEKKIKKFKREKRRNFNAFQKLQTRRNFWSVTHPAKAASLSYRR
Outline: as §1

USP38 = target: T2, USP38 (UniProt Q8NB14)
T2 sequence (whole entry): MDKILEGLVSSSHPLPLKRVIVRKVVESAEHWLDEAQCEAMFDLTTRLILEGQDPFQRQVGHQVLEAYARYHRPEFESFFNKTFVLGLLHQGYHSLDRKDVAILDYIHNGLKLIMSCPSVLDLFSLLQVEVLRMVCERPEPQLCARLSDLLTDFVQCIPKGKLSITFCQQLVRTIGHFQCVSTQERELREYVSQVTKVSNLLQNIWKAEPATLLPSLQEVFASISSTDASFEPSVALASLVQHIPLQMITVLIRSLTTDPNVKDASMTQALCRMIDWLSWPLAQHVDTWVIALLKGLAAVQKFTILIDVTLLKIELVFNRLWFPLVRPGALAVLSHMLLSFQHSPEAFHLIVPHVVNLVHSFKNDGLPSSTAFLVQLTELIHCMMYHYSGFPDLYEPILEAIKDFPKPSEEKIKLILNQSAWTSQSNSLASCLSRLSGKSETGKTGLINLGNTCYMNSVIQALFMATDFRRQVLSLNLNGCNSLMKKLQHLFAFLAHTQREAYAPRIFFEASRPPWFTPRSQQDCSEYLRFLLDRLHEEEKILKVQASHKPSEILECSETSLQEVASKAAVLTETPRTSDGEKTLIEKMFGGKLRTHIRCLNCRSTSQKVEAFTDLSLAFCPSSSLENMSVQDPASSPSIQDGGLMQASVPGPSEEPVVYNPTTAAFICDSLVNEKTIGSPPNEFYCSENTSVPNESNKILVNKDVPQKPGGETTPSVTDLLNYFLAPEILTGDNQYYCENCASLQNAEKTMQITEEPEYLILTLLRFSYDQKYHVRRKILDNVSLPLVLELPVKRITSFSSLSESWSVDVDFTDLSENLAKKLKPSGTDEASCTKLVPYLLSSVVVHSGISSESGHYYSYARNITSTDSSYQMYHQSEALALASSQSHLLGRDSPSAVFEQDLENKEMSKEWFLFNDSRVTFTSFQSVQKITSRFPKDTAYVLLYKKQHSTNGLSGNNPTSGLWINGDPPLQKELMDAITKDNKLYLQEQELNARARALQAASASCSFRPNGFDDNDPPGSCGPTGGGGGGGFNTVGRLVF
Outline: as §1

USP39 = target: T3, USP39 (UniProt Q53GS9)
T3 sequence (whole entry): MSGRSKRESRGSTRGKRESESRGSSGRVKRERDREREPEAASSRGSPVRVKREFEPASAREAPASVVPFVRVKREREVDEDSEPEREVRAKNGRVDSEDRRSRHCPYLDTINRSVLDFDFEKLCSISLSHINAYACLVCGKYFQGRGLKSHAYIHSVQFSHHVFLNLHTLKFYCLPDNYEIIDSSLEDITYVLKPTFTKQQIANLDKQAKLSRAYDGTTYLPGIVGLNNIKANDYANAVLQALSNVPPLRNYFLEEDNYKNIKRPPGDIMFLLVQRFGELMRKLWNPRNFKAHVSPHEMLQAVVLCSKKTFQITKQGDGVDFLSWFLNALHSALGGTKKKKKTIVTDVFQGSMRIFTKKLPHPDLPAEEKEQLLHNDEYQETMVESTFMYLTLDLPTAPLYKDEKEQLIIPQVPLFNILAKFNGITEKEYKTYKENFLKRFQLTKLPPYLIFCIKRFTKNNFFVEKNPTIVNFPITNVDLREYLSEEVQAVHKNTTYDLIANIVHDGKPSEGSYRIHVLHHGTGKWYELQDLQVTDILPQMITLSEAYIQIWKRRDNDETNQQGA
Outline: as §1

USP4 = target: T4, USP4 (UniProt Q13107)
T4 sequence (whole entry): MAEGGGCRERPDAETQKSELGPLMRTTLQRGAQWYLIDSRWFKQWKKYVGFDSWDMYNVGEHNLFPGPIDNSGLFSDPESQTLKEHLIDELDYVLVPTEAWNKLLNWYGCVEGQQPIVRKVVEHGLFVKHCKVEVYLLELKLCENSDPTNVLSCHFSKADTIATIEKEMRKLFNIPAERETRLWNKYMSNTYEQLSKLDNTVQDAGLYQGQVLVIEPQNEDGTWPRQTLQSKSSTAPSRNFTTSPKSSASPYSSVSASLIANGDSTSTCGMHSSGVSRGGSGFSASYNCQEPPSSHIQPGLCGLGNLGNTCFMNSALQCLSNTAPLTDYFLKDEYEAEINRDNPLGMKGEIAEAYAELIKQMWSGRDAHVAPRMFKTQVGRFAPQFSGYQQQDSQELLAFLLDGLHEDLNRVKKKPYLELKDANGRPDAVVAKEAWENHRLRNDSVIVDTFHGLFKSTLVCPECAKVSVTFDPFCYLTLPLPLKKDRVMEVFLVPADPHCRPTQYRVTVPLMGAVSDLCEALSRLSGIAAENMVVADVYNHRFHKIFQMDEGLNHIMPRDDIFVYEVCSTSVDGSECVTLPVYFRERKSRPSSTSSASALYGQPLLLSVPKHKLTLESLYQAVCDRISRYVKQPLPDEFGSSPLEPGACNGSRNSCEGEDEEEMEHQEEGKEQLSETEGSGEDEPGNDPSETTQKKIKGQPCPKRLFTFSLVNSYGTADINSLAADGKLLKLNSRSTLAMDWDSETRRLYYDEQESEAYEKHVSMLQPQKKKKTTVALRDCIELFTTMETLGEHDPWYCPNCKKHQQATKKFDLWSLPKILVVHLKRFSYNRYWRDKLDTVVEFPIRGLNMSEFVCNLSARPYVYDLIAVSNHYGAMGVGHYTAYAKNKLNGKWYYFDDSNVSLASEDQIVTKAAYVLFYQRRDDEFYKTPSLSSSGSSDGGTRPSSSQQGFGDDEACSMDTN
Outline: as §1

Measured: log2 ratio of Biotin-Ahx-Ub-VS probe labelling

USP34, sequence (Q70CQ2 whole entry, the tested form may be a part): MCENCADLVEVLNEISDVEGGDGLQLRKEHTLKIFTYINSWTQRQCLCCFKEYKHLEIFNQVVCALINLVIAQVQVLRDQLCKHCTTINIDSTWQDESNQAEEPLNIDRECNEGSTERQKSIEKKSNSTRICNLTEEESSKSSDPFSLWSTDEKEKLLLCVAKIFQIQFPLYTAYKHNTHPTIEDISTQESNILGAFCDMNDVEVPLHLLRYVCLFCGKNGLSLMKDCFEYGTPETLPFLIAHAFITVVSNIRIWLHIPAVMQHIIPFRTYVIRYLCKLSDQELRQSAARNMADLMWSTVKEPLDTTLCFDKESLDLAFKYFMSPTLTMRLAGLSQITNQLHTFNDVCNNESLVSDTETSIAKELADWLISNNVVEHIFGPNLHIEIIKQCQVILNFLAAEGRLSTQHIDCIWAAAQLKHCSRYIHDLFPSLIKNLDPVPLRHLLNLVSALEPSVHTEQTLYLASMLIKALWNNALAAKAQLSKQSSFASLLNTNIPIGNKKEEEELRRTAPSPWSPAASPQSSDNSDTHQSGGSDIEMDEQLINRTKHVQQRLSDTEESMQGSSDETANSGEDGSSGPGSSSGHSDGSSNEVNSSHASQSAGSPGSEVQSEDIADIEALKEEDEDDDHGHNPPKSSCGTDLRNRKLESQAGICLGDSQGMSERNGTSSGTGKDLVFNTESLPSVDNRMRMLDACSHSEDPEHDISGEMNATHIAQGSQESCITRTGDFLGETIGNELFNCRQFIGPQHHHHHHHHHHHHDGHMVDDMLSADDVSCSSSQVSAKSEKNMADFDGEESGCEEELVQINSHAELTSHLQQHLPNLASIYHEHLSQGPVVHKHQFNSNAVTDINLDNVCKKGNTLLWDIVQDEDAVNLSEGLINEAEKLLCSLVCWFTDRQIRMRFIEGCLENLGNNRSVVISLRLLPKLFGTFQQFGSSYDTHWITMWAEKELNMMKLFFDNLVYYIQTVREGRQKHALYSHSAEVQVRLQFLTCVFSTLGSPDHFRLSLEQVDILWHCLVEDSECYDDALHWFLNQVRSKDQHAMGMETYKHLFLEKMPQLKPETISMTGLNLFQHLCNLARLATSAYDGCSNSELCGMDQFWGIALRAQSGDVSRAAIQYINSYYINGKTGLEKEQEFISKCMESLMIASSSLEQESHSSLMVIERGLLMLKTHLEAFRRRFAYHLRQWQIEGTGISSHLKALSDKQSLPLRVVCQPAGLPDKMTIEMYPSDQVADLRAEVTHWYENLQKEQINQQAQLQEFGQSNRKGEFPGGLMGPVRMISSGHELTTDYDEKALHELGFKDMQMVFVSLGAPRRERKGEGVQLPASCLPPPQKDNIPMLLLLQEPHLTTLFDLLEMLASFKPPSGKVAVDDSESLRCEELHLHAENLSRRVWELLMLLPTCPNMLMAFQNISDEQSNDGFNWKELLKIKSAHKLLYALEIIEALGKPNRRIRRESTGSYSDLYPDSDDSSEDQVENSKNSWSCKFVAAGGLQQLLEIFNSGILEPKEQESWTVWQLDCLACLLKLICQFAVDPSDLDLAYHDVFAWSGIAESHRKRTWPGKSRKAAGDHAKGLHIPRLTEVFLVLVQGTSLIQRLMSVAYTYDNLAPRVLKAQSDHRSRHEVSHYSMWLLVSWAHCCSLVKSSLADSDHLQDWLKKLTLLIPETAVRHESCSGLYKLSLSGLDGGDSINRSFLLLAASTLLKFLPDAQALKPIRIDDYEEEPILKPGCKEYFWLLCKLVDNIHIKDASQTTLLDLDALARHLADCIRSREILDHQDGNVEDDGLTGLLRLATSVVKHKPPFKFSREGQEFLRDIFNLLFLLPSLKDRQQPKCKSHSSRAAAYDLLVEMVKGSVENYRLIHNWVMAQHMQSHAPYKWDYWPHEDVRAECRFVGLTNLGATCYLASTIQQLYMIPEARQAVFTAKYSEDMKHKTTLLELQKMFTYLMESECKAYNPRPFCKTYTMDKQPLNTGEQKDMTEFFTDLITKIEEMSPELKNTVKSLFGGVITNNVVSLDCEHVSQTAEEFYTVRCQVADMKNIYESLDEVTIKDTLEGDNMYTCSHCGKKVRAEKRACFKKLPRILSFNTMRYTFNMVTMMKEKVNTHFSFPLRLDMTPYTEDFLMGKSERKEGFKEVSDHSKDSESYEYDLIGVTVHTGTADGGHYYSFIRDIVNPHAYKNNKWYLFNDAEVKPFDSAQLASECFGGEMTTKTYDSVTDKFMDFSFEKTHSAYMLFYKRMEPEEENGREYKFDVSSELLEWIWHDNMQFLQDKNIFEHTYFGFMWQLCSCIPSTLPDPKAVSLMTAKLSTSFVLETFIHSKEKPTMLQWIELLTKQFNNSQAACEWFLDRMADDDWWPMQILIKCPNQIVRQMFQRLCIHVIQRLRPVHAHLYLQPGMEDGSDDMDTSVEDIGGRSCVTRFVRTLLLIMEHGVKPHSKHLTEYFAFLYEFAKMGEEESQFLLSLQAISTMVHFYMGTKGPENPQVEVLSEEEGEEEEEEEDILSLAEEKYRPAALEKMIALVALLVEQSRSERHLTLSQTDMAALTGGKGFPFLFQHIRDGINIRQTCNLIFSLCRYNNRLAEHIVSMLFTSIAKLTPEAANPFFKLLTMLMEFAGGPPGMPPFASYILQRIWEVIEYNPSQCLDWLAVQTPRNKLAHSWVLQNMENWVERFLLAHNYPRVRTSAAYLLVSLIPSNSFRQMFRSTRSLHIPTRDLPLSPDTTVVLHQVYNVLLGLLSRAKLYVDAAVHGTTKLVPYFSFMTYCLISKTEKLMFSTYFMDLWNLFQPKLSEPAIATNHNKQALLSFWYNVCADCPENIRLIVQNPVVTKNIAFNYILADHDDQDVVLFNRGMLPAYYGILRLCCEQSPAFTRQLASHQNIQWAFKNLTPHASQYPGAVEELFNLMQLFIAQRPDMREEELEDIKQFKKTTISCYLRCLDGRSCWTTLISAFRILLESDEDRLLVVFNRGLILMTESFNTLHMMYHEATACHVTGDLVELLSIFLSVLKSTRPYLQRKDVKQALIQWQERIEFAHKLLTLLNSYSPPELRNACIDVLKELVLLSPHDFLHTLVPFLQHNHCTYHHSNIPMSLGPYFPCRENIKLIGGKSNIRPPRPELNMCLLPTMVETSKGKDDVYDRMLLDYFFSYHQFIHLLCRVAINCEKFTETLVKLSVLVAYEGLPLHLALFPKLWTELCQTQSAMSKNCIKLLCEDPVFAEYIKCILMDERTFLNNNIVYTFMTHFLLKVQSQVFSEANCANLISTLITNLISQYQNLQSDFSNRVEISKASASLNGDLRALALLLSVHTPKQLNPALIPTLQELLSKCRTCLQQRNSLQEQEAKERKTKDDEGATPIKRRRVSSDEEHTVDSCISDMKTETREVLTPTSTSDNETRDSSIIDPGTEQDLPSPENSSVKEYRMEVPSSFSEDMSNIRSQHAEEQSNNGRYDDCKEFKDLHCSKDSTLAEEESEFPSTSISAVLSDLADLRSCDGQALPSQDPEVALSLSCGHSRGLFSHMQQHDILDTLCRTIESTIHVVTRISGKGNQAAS

Cc1nc(CN2CCCN(C(=O)CCl)CC2)no1.Cl
inactive: USP34 0.0178 | USP36 -0.0476 | USP38 0.0657 | USP39 -0.161 | USP4 0.31

Source: the supplement of paper PMC11732987, “Enantioselective OTUD7B fragment discovery through chemoproteomics screening and high-throughput optimisation” (Communications Chemistry, 2025)
